# Results from PubChem BioAssay (Tox21).
# Results filed as inconclusive are left out. Where a call stands in place of a potency, no number is given. The source made the active and inactive calls. Calls follow the shape of the full dose curve.
# Test: qHTS assay to identify small molecule agonists of the hypoxia (HIF-1) signaling pathway - cell viability counter screen (AID 1224844); also: nearly all actives have a fitted effect of over 50% in size
# Conditions: HRE-bla ME-180 viability, CellTiter-Glo luminescence, 17 h; series mostly up to 76.8 µM
# From the text: National Center for Advancing Translational Sciences [NCATS]
# NIH Chemical Genomics Center [NCGC]
# U.S. Environmental Protection Agency [EPA]
# National Institutes of Environmental Health Sciences [NIEHS]
# National Toxicology Program [NTP]
# U.S. Food and Drug Administration [FDA]
# Hypoxia-inducible factor-1 (HIF-1) is the major hypoxia-regulated transcription factor that controls cellular responses to low oxygen concentration. HIF-1 is composed of two subunits: hypoxia responsive HIF-1-alpha and constitutively expressed HIF-1-beta, which is also known as aryl hydrocarbon receptor nuclear translocator. During hypoxic conditions, HIF-1-alpha heterodimerizes with HIF-1-beta and translocates into the nucleus where the HIF-1 complex binds to the hypoxia-response element (HRE) and activates expression of target genes such as VEGF (vascular endothelial growth factor). The HIF-1 pathway is essential to normal growth and development, and is involved in the pathophysiology of cancer, inflammation, and ischemia.
# Using a beta-lactamase reporter-gene under control of the hypoxia response element, a cell-based assay [CellSensor(TM) HRE-bla ME-180 from Life Technologies, Carlsbad, CA] was used to measure hypoxia-induced signaling. Tox21 10K library compounds were measured for their ability to induce the reporter gene activity. The cytotoxicity of the Tox21 compound library against HRE-bla ME-180 cell line was tested in parallel by measuring cell viability using CellTiter-Glo assay (Promega, Madison, WI) in the same assay wells.
# Tox21 Assay Protocol Summary:
# HRE-bla ME-180 cells were dispensed at 2,000 cells per well in 6 uL of assay medium containing 0.5% dialyzed FBS into black wall/clear-bottom 1536-well plates using a Multidrop Combi (Thermo Scientific, Waltham, MA) dispenser. After the assay plates were incubated at 37C and 5% CO2 for 5 hrs, 23 nL of compounds dissolved in DMSO, positive controls or DMSO only was transferred to each well of the assay plate using a Pintool station (Kalypsys, San Diego, CA). The assay plates were incubated at 37C and 5% CO2 for 17 hrs. One uL of LiveBLAzerTM B/G FRET substrate (CCF4-AM) (Life Technologies) was added to each well using a Flying Reagent Dispenser (FRD, Aurora Discovery, San Diego, CA). After 2 hr incubation at room temperature, fluorescence intensity (405 nm excitation, 460 nm and 530 nm emissions) was measured using an Envision plate reader (PerkinElmer, Shelton, CT). For cytotoxicity, 4 ul/well of CellTiter-Glo reagent was added into the assay plates using an FRD. After 30 min incubation at room temperature, the luminescence intensity was measured using a ViewLux plate reader (PerkinElmer).
# Potency is read from the fitted curve at half-maximal effect.
SMILES,"activity change, negative = cytotoxicity",Potency
c1ccc(-c2ccc(-c3ccccc3)cc2)cc1,1.63% [at 15.8 µM] (inactive),–
O=[N+]([O-])c1ccccc1CCO,–,inactive
N#Cc1ccc(CC(=O)c2cccc(C(F)(F)F)c2)cc1,–,inactive
CCCC1CCOC(C)S1 (stereo not given),–,inactive
CCC(CC)C(=O)O,–,inactive
C=C[Si]1(C)O[Si](C)(C=C)O[Si](C)(C=C)O[Si](C)(C=C)O1 (stereo not given),–,inactive
CCn1nc(Cc2ccccc2)cc1C1CCN(C[C@H]2C[C@H](N(C)[C@@H](C(=O)O)C(C)C)C[C@@H]2c2cccc(F)c2)CC1,–,inactive
CCCC(=O)OCCC(C)C,–,inactive
Cc1c(Cl)cccc1Nc1ccccc1C(=O)O,–,inactive
CC(C)=CCC/C(C)=C/C=N/O,–,inactive
CC(C)NC(=O)c1ccccc1N,–,inactive
C/C(=C(\CCO)SS/C(CCO)=C(\C)N(C=O)Cc1cnc(C)nc1N)N(C=O)Cc1cnc(C)nc1N,–,inactive
CCOc1ccc2c(c1)C(C)CC(C)(C)N2 (stereo not given),–,inactive
CCCCCCCCCCCCCCCCN,–,inactive
O=C(Nc1ccccc1)c1cc([N+](=O)[O-])ccc1Cl,–,inactive
O=C(O)c1cc(C(=O)O)cc([N+](=O)[O-])c1,–,inactive
O=C1c2ccccc2C(=O)C1c1ccc2ccccc2n1,–,inactive
CC(C)C/C=C(\C=O)c1ccccc1,–,inactive
CC(C)CCCCCCCOC(=O)c1ccc(C(=O)OCCCCCCCC(C)C)c(C(=O)OCCCCCCCC(C)C)c1,–,inactive
SCCOCCOCCS,–,inactive

SMILES,"activity change, negative = cytotoxicity",Potency
Cc1c(Nc2ncccc2C(=O)O)cccc1C(F)(F)F,–,inactive
CCCCCCOC(=O)c1ccccc1,–,19.5 µM (active)
COc1ccc(/C(C)=C/C(=O)O)c(OC)c1,–,inactive
CCCC(=O)OCc1ccccc1,–,inactive
O=C1C=CCCC1,–,inactive
CC(C)(C(=O)O)c1ccc(C(O)CCCN2CCC(C(O)(c3ccccc3)c3ccccc3)CC2)cc1 (stereo not given),–,inactive
CC(C(=O)O)c1ccc2c(c1)Cc1cccnc1O2 (stereo not given),–,inactive
O=C1OC(=O)C2CC=CCC12 (stereo not given),–,inactive
CCOc1ccc(NC(C)=O)cc1N,–,inactive
O=C(c1ccc(Cl)cc1)c1ccc(Cl)cc1,–,inactive
CCc1cnc(C(=O)O)c(C(=O)O)c1,–,inactive
CCCN(C1CCN(C(=O)C2CCNCC2)CC1)[C@@H]1CCc2ccc(OC)cc2C1,–,inactive
COC(=O)Cc1cccc2ccccc12,–,inactive
O=C(OCCN1CCOCC1)c1cccnc1Nc1cccc(C(F)(F)F)c1,–,inactive
CCN(CCCCOC(=O)c1ccc(OC)c(OC)c1)C(C)Cc1ccc(OC)cc1 (stereo not given),–,inactive
O=c1c2ccccc2oc2ccccc12,–,inactive
COc1ccc(/C=C/c2cc(OC)cc(=O)o2)cc1,–,inactive
CC(COc1ccccc1)NC(C)C(O)c1ccc(O)cc1 (stereo not given),–,inactive
O=P(c1ccccc1)(c1ccccc1)c1ccccc1,–,inactive
CCN(CC)CC(=O)OCC(=O)[C@@]1(O)CC[C@H]2[C@@H]3CCC4=CC(=O)CC[C@]4(C)[C@H]3[C@@H](O)C[C@@]21C,–,inactive
